A number with no mark means an inactive call.
test system: Caenorhabditis elegans dauer (daf-2(e1370)); experiment: proportion of mobile C. elegans dauer larvae relative to DMSO control (fraction of DMSO control); higher = more viable, less nematicidal, active = 0.63 or less; extreme values may be limits of the assay; details: 60 µM; 5 days; temperature: 20 °C
How it was run: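 Synchronized C. elegans larvae were kept for 48 h at 25 °C on MYOB plates seeded with E. coli OP50 to induce dauer formation, and roughly 20 dauers were transferred into each well of a 96-well plate containing liquid NGM. Compound was pinned in to a final concentration of 60 µM with 0.6% v/v DMSO, and the sealed plates were shaken at 200 rpm for 5 days at 20 °C. The fraction of mobile worms was scored under a dissection microscope against DMSO-only wells and averaged across two biological replicates.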

Compound | proportion of mobile C. elegans dauer larvae
COC(=O)c1ccc(NC(=O)CSc2nnc(-c3ccc(Cl)cc3Cl)o2)cc1 | 1
CCC(=O)Nc1ccccc1-c1nc(-c2ccccn2)no1 | 1
Brc1cccc(-c2nnc(SCc3ccccc3)o2)c1 | 1
Brc1ccc(OCc2nc(-c3ccc4c(c3)OCO4)no2)cc1 | 1
CC(C)(C)C(=O)CSc1nnc(-c2ccc(Cl)cc2Cl)o1 | 1
COc1ccc(Cl)cc1-c1noc(COc2ccccc2C)n1 | 1
Cc1cc(OCc2nc(-c3ccccn3)no2)ccc1Br | 1
CCOC(=O)c1ccc(OCc2nc(-c3cccs3)no2)cc1 | 1
O=C(CSc1nnc(-c2ccccc2Cl)o1)NCc1ccco1 | 1
Brc1ccc(-c2nc(-c3ccncc3)no2)cc1 | 0.767
Clc1ccc(-c2nc(-c3ccncc3)no2)cc1Cl | 1
COc1cccc(CSc2nnc(-c3ccco3)n2C)c1 | 1
Cc1ccc(-c2nc(-c3cccc(C(F)(F)F)c3)no2)cc1 | 1
CC(=O)Nc1ccc(NC(=O)c2ccccc2-c2nc(-c3ccccc3Cl)no2)cc1 | 1
CC(C)C(=O)Nc1ccccc1-c1nc(-c2cccnc2)no1 | 1
Cc1cccc(-c2noc(-c3cccc(Cl)c3)n2)c1 | 1
Cc1cccc(-c2noc(-c3ccccc3Br)n2)c1 | 1
Cc1ccc(-c2nnc(SCC(=O)Nc3ccccc3)o2)cc1 | 1
O=C(CSc1nnc(-c2ccco2)o1)c1ccccc1 | 1

Compound | proportion of mobile C. elegans dauer larvae
Cc1ccc(-c2noc(-c3cccc(C)c3)n2)cc1 | 0.557 (active)
Cc1cccc(-c2nc(-c3ccc(Br)cc3)no2)c1 | 1
Cc1ccc(-c2noc(-c3ccccc3C(=O)N3CCC(C)CC3)n2)cc1 | 1
Cc1ccccc1-c1noc(-c2ccc(F)cc2)n1 | 1
COc1ccc(-c2nnc(SCC(=O)c3ccc(C)o3)o2)cc1 | 1
Clc1ccccc1OCc1nc(-c2ccc(Br)cc2)no1 | 1
Cn1c(SCc2ccc(Cl)cc2)nnc1-c1ccco1 | 1
Cc1ccc(-c2noc(COc3ccccc3Cl)n2)cc1 | 1
CC(Oc1ccc(C(C)(C)C)cc1)c1nc(-c2ccncc2)no1 (stereo unspecified) | 1
CCOc1ccccc1-c1nc(-c2ccc(NC(=O)Cc3ccccc3OC)cc2)no1 | 1
COc1ccc(-c2nnc(SCC(=O)N(C)c3ccccc3)o2)cc1 | 1
O=C(CSc1nnc(-c2ccccc2Cl)o1)Nc1ccc(F)cc1 | 1
COc1ccccc1-c1nc(-c2ccc(Br)cc2)no1 | 1
CC(C)c1ccc(OCc2nc(-c3ccccn3)no2)cc1 | 1
COc1ccc(CC(=O)Nc2ccc(-c3noc(-c4ccccc4Br)n3)cc2)cc1 | 1
Cc1cc(OCc2nc(-c3ccncc3)no2)ccc1Cl | 1
COc1cccc(-c2noc(-c3ccc(C)cc3)n2)c1 | 0 (active)
CC(C)CCC(=O)Nc1ccccc1-c1nc(-c2ccccn2)no1 | 1
Cc1ccc(OCc2nc(-c3ccc(Cl)cc3)no2)c(C)c1 | 1

test system: Ditylenchus dipsaci; experiment: proportion of mobile D. dipsaci (mixed stage) relative to DMSO control (fraction of DMSO control); higher = more viable, less nematicidal, active = 0.86 or less; extreme values may be limits of the assay; details: 60 µM; 5 days; temperature: 20 °C
How it was run: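 The worms, D. dipsaci raised on pea plants in Gamborg B-5 agar, were recovered through a filter funnel into water. Each well of a 96-well plate then held about 20 of them in distilled water plus pinned compound at 60 µM final (0.6% v/v DMSO), and the sealed plates were shaken at 200 rpm at 20 °C for 5 days. Following addition of 2 µL 1 M NaOH, mobile worms were counted by microscopy, and mobility was expressed against DMSO controls as the average of two biological replicates.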

Compound | proportion of mobile D. dipsaci
COC(=O)c1ccc(NC(=O)CSc2nnc(-c3ccc(Cl)cc3Cl)o2)cc1 | 1
CCC(=O)Nc1ccccc1-c1nc(-c2ccccn2)no1 | 1
Brc1cccc(-c2nnc(SCc3ccccc3)o2)c1 | 1
Brc1ccc(OCc2nc(-c3ccc4c(c3)OCO4)no2)cc1 | 1
CC(C)(C)C(=O)CSc1nnc(-c2ccc(Cl)cc2Cl)o1 | 1
COc1ccc(Cl)cc1-c1noc(COc2ccccc2C)n1 | 1
Cc1cc(OCc2nc(-c3ccccn3)no2)ccc1Br | 1
CCOC(=O)c1ccc(OCc2nc(-c3cccs3)no2)cc1 | 1
O=C(CSc1nnc(-c2ccccc2Cl)o1)NCc1ccco1 | 1
Brc1ccc(-c2nc(-c3ccncc3)no2)cc1 | 1
Clc1ccc(-c2nc(-c3ccncc3)no2)cc1Cl | 1
COc1cccc(CSc2nnc(-c3ccco3)n2C)c1 | 1
Cc1ccc(-c2nc(-c3cccc(C(F)(F)F)c3)no2)cc1 | 1
CC(=O)Nc1ccc(NC(=O)c2ccccc2-c2nc(-c3ccccc3Cl)no2)cc1 | 1
CC(C)C(=O)Nc1ccccc1-c1nc(-c2cccnc2)no1 | 1
Cc1cccc(-c2noc(-c3cccc(Cl)c3)n2)c1 | 1
Cc1cccc(-c2noc(-c3ccccc3Br)n2)c1 | 1
Cc1ccc(-c2nnc(SCC(=O)Nc3ccccc3)o2)cc1 | 1
O=C(CSc1nnc(-c2ccco2)o1)c1ccccc1 | 1

Compound | proportion of mobile D. dipsaci
Cc1ccc(-c2noc(-c3cccc(C)c3)n2)cc1 | 1
Cc1cccc(-c2nc(-c3ccc(Br)cc3)no2)c1 | 1
Cc1ccc(-c2noc(-c3ccccc3C(=O)N3CCC(C)CC3)n2)cc1 | 1
Cc1ccccc1-c1noc(-c2ccc(F)cc2)n1 | 1
COc1ccc(-c2nnc(SCC(=O)c3ccc(C)o3)o2)cc1 | 1
Clc1ccccc1OCc1nc(-c2ccc(Br)cc2)no1 | 1
Cn1c(SCc2ccc(Cl)cc2)nnc1-c1ccco1 | 1
Cc1ccc(-c2noc(COc3ccccc3Cl)n2)cc1 | 1
CC(Oc1ccc(C(C)(C)C)cc1)c1nc(-c2ccncc2)no1 (stereo unspecified) | 1
CCOc1ccccc1-c1nc(-c2ccc(NC(=O)Cc3ccccc3OC)cc2)no1 | 1
COc1ccc(-c2nnc(SCC(=O)N(C)c3ccccc3)o2)cc1 | 1
O=C(CSc1nnc(-c2ccccc2Cl)o1)Nc1ccc(F)cc1 | 1
COc1ccccc1-c1nc(-c2ccc(Br)cc2)no1 | 1
CC(C)c1ccc(OCc2nc(-c3ccccn3)no2)cc1 | 1
COc1ccc(CC(=O)Nc2ccc(-c3noc(-c4ccccc4Br)n3)cc2)cc1 | 1
Cc1cc(OCc2nc(-c3ccncc3)no2)ccc1Cl | 1
COc1cccc(-c2noc(-c3ccc(C)cc3)n2)c1 | 1
CC(C)CCC(=O)Nc1ccccc1-c1nc(-c2ccccn2)no1 | 1
Cc1ccc(OCc2nc(-c3ccc(Cl)cc3)no2)c(C)c1 | 1
